Screening data from PubChem BioAssay.
Shown are actives, neighbours in structure and some others; about 1.6% of the full set was active somewhere.
Casp6 inh: human caspase-6 inhibitors, primary screen, biochemical, VEID-R110 fluorescence, single point, set 2. P55212. purified caspase-6, Z-VEID-R110 cleavage fluorescence. inhibition, % at 12.5 µM. 350,000 tested, 0.53% active;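 active = mean inhibition across replicates at least about 35%, with every replicate also reaching that limit, limit read from the data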;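 also: 0% = median of neutral control wells and 100% = no fluorescence left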
SIRT5 block: SIRT5 desuccinylase inhibitors, primary screen, biochemical, fluorescence imaging, single point, set 5; NAD-dependent protein deacylase sirtuin-5, mitochondrial (Homo sapiens), Q9NXA8; Purified SirT5, succinyl-peptide AMC, trypsin-coupled fluorescence; inhibition, % at 15 µM; 330,000 tested, 1.1% active; in the data active = inhibition above about 15%
SUMO HTRF inh: inhibitors of in vitro SUMOylation cascade, primary screen, biochemical, HTRF, uHTS | SUMO-conjugating enzyme UBC9 (Homo sapiens), P63279 | HTRF SUMOylation assay, SAE1/SAE2 + UBC9 | inhibition, % at 35 µM | 290,000 tested, 0.36% active | AID 2006, 2009; in the data active = inhibition above about 50%, passing the limit was not always enough
NSD2 HMT inh: NSD2 histone methyltransferase inhibitors, primary screen, biochemical, AlphaScreen, single concentration, set 2 | inhibition, % at 12.5 µM | NSD2 peptide methylation, 120 min | Histone-lysine N-methyltransferase NSD2 (Homo sapiens), O96028 | 310,000 tested, 0.54% active; in the data active = inhibition above about 50%
Target sequence (O96028 whole entry, looked up): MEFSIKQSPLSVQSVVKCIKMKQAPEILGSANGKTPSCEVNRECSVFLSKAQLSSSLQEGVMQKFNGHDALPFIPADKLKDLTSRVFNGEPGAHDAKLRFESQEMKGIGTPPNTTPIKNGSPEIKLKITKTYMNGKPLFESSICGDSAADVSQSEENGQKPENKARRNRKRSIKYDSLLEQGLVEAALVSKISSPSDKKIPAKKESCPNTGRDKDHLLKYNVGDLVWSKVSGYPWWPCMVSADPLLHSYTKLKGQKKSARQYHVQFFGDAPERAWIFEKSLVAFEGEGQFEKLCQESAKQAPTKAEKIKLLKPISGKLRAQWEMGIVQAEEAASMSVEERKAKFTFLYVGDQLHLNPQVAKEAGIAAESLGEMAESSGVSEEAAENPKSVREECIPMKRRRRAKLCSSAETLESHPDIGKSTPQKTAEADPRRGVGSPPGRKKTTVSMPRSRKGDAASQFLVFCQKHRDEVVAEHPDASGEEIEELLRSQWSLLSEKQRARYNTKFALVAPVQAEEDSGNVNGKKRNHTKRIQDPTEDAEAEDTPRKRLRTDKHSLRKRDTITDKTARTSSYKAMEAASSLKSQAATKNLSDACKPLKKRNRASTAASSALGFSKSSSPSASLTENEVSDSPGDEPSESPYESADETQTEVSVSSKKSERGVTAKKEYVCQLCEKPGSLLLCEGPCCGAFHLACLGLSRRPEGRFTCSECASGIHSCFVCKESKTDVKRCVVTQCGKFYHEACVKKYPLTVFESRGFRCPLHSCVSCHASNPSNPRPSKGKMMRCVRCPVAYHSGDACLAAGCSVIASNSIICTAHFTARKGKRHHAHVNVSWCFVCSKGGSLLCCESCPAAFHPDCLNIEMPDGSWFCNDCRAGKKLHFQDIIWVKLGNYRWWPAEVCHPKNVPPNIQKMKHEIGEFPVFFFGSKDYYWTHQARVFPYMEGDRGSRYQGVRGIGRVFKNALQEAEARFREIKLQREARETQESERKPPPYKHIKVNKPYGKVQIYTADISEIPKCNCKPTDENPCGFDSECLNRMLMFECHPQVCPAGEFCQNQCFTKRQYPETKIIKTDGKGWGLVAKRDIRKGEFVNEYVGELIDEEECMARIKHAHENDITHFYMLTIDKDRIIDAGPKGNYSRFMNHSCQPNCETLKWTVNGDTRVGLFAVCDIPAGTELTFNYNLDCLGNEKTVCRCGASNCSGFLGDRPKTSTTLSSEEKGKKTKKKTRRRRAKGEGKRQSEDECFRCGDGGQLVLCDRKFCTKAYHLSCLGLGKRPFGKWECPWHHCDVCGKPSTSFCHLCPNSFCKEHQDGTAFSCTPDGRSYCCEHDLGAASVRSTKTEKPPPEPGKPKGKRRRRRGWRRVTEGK
The depositor's hits bear a star; · = no result given; ! = not confirmed by another sample.

SMILES	Casp6 inh	SIRT5 block	SUMO HTRF inh	NSD2 HMT inh
O=C(Nc1ccccc1)[C@@H]1[C@@H](CO)[C@@H]2Cn3c(cccc3=O)[C@@H]2N1CC1CC1	-6	16*	·	·
CCOC(=O)c1c(C)[nH]c(C)c1C(=O)COC(=O)c1cc(OC)c(OC)cc1OC	-1	19*	1	4
Cc1cccc(NC(=O)C[C@H]2CC[C@H]3[C@@H](COc4ccc(NC(=O)NC(C)C)cc4C(=O)N3C)O2)c1	·	3	·	·
C[C@@H]1CN([C@@H](C)CO)C(=O)c2cc(NS(=O)(=O)c3ccccc3)ccc2O[C@@H](C)CCCCO[C@H]1CN(C)Cc1ccc(C(F)(F)F)cc1	1	18*	·	·
Cn1c(-c2cc3c(C(F)(F)F)nn(C)c3s2)n[nH]c1=S	·	·	42	1
COc1cccc(C(c2nnnn2CCc2ccccc2)N2CCN(c3ccccc3)CC2)c1OC (stereo unspecified)	·	·	-4	-1
COc1cc(/C=C2\C(=N)N3N=C(S(C)(=O)=O)SC3=NC2=O)ccc1OCCOc1ccc(C)cc1	16	8	28	6
C[C@H](CO)N1C[C@H](C)[C@@H](CN(C)Cc2ccc(C(F)(F)F)cc2)OCCCC[C@H](C)Oc2ccc(NS(=O)(=O)c3ccc(Cl)cc3)cc2C1=O	-3	19*	·	·
O=C1c2cc(CO)cc(O)c2C(=O)c2c(O[C@@H]3OC(CO)[C@@H](O)[C@@H](O)[C@@H]3O)cccc21 (stereo partly specified)	10	4	·	·
Cc1cc(C)cc(-n2cccc2/C=C2/C(=N)N3C(=NC2=O)SN=C3S(C)(=O)=O)c1	37*	3	37	47
COc1ccccc1NC(=O)COC(=O)CCC1CCCC1	1	6	·	-7
COc1ccc(-c2cnc3c(c2)C(=O)N([C@@H](C)CO)C[C@@H](C)[C@@H](CN(C)C(=O)NC2CCCC2)O3)cc1	-2	-4	·	·
Cc1cc(C)c2nc(N3CCC(C(=O)NCCCN4CCCCC4)CC3)sc2c1	·	·	-2	·
COc1ccc(-c2nc3ccncc3[nH]2)cc1OC	·	·	65*	-4
COc1cccc(-c2ccc3c(c2)[C@H]2[C@H](CCN2C(=O)C2CCCCC2)[C@@H](CO)N3)c1	1	1	·	·
CC(C)CC#Cc1ccc2c(c1)O[C@H](CN(C)Cc1ccc3c(c1)OCO3)[C@H](C)CN([C@H](C)CO)S2(=O)=O	3	14*	·	·
O=C(C[C@@H]1CC[C@H]2[C@@H](COC[C@H](O)CN2Cc2cc(F)cc(F)c2)O1)NCc1cccc(F)c1	0	0	·	·
COc1ccc(NC(=O)Nc2ccc3c(c2)C(=O)N([C@@H](C)CO)C[C@H](C)[C@H](CN(C)Cc2ccc(-c4ccccc4)cc2)O3)cc1	-2	20*	·	·
CC(CN1CCCCC1)C(=O)NNC(=O)C12CC3CC(CC(C3)C1)C2 (stereo unspecified)	43*	9	6	-3
Cc1noc(C)c1S(=O)(=O)N(C)C[C@H]1OCCCC[C@@H](C)Oc2ccc(NC(=O)Nc3ccc(C(F)(F)F)cc3)cc2C(=O)N([C@@H](C)CO)C[C@@H]1C	3	1	·	·
Cc1ccc(C(=O)N/N=C\c2ccc(OC(=O)c3cccc(F)c3)cc2)cn1	47*	1	4	-2
COc1ccc(S(=O)(=O)N2CCCCN3[C@H](CO)[C@@H](c4ccc(C#CC(C)C)cc4)[C@@H]3C2)cc1	-2	12	·	·
CC1CCN(C(=O)COC(=O)/C=C/c2ccco2)CC1	49*	-4	·	15
CN1C(=O)S/C(=C/c2cccn2-c2cccc(C(=O)O)c2)C1=O	11	5	-14	8
Cc1ccc(C)c(NCC(=O)NNC(=S)Nc2ccccc2)c1	-3	18*	-39	0
COc1ccc(S(=O)(=O)Nc2ccc3c(c2)C(=O)N([C@H](C)CO)C[C@@H](C)[C@H](CN(C)S(=O)(=O)c2ccc(C)cc2)OCCCC[C@@H](C)O3)cc1	-4	13	·	·
COc1ccc(-c2cc3nc4ccccc4n3c(N)c2C#N)cc1	-2	-2	57*	·
C[C@@H]1CCCCO[C@H](CN(C)Cc2ccccc2)[C@H](C)CN([C@H](C)CO)C(=O)c2cc(NC(=O)CCC(F)(F)F)ccc2O1	-1	19*	·	·
